Reference: PubChem BioAssay (NCI)
About 83,000 compounds went through this panel and 20% of them were active in at least one assay; those are over-represented in the sample as a whole.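 Cell lines were cultured in 96-well plates, exposed to a single compound concentration, and assessed for percent growth 48 hours later.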 The source made the active and inactive calls. How the source made its calls: active means growth percent below 10; inactive means the rest.

What was measured:
Assay in all cases: NCI-60 one-dose screen, 48 h (100 = growth as untreated, 0 = no growth, -100 = all killed)
NCI-H23 lung = settings: 10 µM unless noted
NCI-H226 lung = settings: 10 µM unless noted
NCI-H322M lung = settings: 10 µM unless noted
HOP-62 NSCLC = settings: 10 µM unless noted
HOP-92 NSCLC = settings: 10 µM unless noted
NCI-H522 lung = settings: 10 µM unless noted
A549/ATCC NSCLC = settings: 10 µM unless noted
786-0 renal = settings: 10 µM unless noted
COLO 205 colon = settings: 10 µM unless noted
DU-145 prostate = settings: 10 µM unless noted
K-562 leukemia = settings: 10 µM unless noted
MALME-3M melanoma = settings: 10 µM unless noted
MDA-MB-231 breast = settings: 10 µM unless noted
SF-268 CNS = settings: 10 µM unless noted
SF-295 CNS = settings: 10 µM unless noted
SF-539 CNS = settings: 10 µM unless noted
M14 melanoma = settings: 10 µM unless noted
RXF 393 renal = settings: 10 µM unless noted
UACC-257 melanoma = settings: 10 µM

Row | SMILES | growth (NCI-H23 lung) | growth (NCI-H226 lung) | growth (NCI-H322M lung) | growth (HOP-62 NSCLC) | growth (HOP-92 NSCLC) | growth (NCI-H522 lung) | growth (A549/ATCC NSCLC) | growth (786-0 renal) | growth (COLO 205 colon) | growth (DU-145 prostate) | growth (K-562 leukemia) | growth (MALME-3M melanoma) | growth (MDA-MB-231 breast) | growth (SF-268 CNS) | growth (SF-295 CNS) | growth (SF-539 CNS) | growth (M14 melanoma) | growth (RXF 393 renal) | growth (UACC-257 melanoma)
1 | CCCCNc1nnc(-c2cc(-c3cc4ccccc4o3)nn2-c2ccccc2)o1 | 96.7% (inactive) | 86.2% (inactive) | 87.4% (inactive) | 110% (inactive) | 46.4% (inactive) | 80% (inactive) | 82% (inactive) | 93% (inactive) | 105% (inactive) | 102% (inactive) | 83% (inactive) | 93.1% (inactive) | 91.4% (inactive) | 93.9% (inactive) | 98.7% (inactive) | 97.4% (inactive) | 108% (inactive) |  | 
2 | CCOC(=O)CC(C#N)(CC(=O)OCC)C(=O)OCC | 106% (inactive) | 94.5% (inactive) | 112% (inactive) | 117% (inactive) | 68% (inactive) | 114% (inactive) | 84.6% (inactive) | 104% (inactive) | 116% (inactive) | 113% (inactive) | 111% (inactive) | 127% (inactive) | 101% (inactive) | 111% (inactive) | 101% (inactive) | 107% (inactive) | 102% (inactive) | 99.6% (inactive) | 73.9% (inactive)
3 | CC1=C(C#N)C(C)(C)C(C#N)=C(C)N1 | 102% (inactive) | 105% (inactive) | 109% (inactive) | 109% (inactive) | 95.6% (inactive) | 104% (inactive) | 101% (inactive) | 105% (inactive) | 115% (inactive) | 106% (inactive) | 99.4% (inactive) | 109% (inactive) | 104% (inactive) | 100% (inactive) | 96.1% (inactive) | 99.3% (inactive) | 102% (inactive) | 117% (inactive) | 103% (inactive)
4 | CN(C)c1ccc(/C=C\N=Nc2ccc(Br)cc2)cc1 | 79.8% (inactive) | 79.7% (inactive) | 77.9% (inactive) | 95.1% (inactive) | 76.1% (inactive) | 37.9% (inactive) | 58.7% (inactive) | 57.3% (inactive) | 82.1% (inactive) | 45.8% (inactive) | 16.7% (inactive) | 86.5% (inactive) | 49.6% (inactive) | 52.7% (inactive) | 29.1% (inactive) | 5.55% (active) | 41.4% (inactive) | 108% (inactive) | 87.5% (inactive)
5 | CCCCCCc1nc2c(c(C)nn2-c2ccccc2)c2c1CCCCC2 | 100% (inactive) | 89.2% (inactive) | 110% (inactive) | 91.3% (inactive) | 91.5% (inactive) | 93.2% (inactive) | 103% (inactive) | 108% (inactive) | 107% (inactive) | 108% (inactive) | 111% (inactive) | 105% (inactive) |  | 105% (inactive) | 103% (inactive) | 105% (inactive) | 118% (inactive) | 115% (inactive) | 93.3% (inactive)
6 | CCOC(=O)/C=C\C(=O)NC(N)=O | 102% (inactive) | 96.9% (inactive) | 104% (inactive) | 87.8% (inactive) | 94.5% (inactive) | 90.3% (inactive) | 77.8% (inactive) | 103% (inactive) | 115% (inactive) | 106% (inactive) | 94.4% (inactive) | 102% (inactive) | 103% (inactive) | 106% (inactive) | 106% (inactive) | 108% (inactive) | 96.7% (inactive) | 101% (inactive) | 
7 | CNC(=O)c1cc(Oc2ccc3c(c2)sc2nc(-c4ccc(Cl)cc4)cn23)ccn1 | 72.6% (inactive) | 38.9% (inactive) | 92.9% (inactive) | 62.5% (inactive) | 76.8% (inactive) | 61.7% (inactive) | 79.4% (inactive) | 77.9% (inactive) | 114% (inactive) | 96.3% (inactive) | 85.8% (inactive) | 72.7% (inactive) | 77% (inactive) | 63.3% (inactive) | 80.1% (inactive) | 76% (inactive) | 94.7% (inactive) | 83.5% (inactive) | 
8 | O=C(CCCn1c2c(sc3ccccc32)c(=O)n2nnc(-c3ccccc3)c12)NCCc1cnc[nH]1 | 23.4% (inactive) | 98.5% (inactive) | -34.1% (active) | -7.01% (active) | -75.7% (active) |  | -75.3% (active) | -85.2% (active) | -3.8% (active) | -100% (active) | 78.7% (inactive) | -76.1% (active) | -47.2% (active) | -48.9% (active) | -42.6% (active) | -97.3% (active) | -80.6% (active) | -66.9% (active) | -7.05% (active)
9 | O=C(Nc1ccc(OCc2nnc(-c3ccc(Cl)cc3)o2)c(F)c1)Nc1ccc(Cl)c(Cl)c1 | 47.3% (inactive) | 78.7% (inactive) | 54.7% (inactive) | 47.5% (inactive) | 59% (inactive) | 40.4% (inactive) | 32.2% (inactive) | 90% (inactive) | 70.3% (inactive) | 34.4% (inactive) | 67.3% (inactive) | 33.4% (inactive) | 26.3% (inactive) | 53.3% (inactive) | 62.5% (inactive) | 45% (inactive) | 61.5% (inactive) | 50.7% (inactive) | 74.4% (inactive)
10 | CCC(c1cccc(Br)c1)C(C(=O)O)c1ccc(OC)cc1 (centres undefined) | 102% (inactive) | 108% (inactive) | 111% (inactive) | 96.1% (inactive) | 93.6% (inactive) | 91.5% (inactive) | 102% (inactive) | 104% (inactive) | 120% (inactive) | 116% (inactive) | 77.6% (inactive) | 101% (inactive) | 111% (inactive) | 105% (inactive) | 108% (inactive) | 104% (inactive) | 86.5% (inactive) | 118% (inactive) | 
11 | CC/C=C\C[C@H](O)C/C=C1/C(=O)C(Cl)=C[C@@H]1C/C=C\CCCC(=O)OC | -43.8% (active) | -10.9% (active) | 31.8% (inactive) | -27.1% (active) | -31.3% (active) |  | 4.38% (active) | -40.8% (active) | -61.6% (active) | -67.1% (active) | 2.41% (active) | -9.56% (active) | -55.2% (active) | -35% (active) | -19.6% (active) | -4.69% (active) | -32.4% (active) | -62.8% (active) | 
12 | CC/C=C\C[C@H]1C/C=C2/C(=O)C(Cl)=C[C@@H]2C/C=C\CCCC(=O)O1 | -34.1% (active) | -11% (active) | 0.0936% (active) | -14.8% (active) | -56.8% (active) | -60.6% (active) | -9.19% (active) | -80.7% (active) | -59.9% (active) | -91% (active) | -11.6% (active) | -42.6% (active) | -13% (active) | -55.4% (active) | -63% (active) | -72.6% (active) | -47.1% (active) | -90.1% (active) | 
13 | CCC(c1ccc(OC)cc1)C(CC)c1ccc(OCC[N+](C)(C)C)cc1 (centres undefined) | 48.8% (inactive) | 49.8% (inactive) | 89.6% (inactive) | 73.9% (inactive) | 9.93% (active) |  | 74.3% (inactive) | 88% (inactive) | -74.7% (active) | 91.9% (inactive) | 24.7% (inactive) | 58% (inactive) |  | 40.8% (inactive) | 78.6% (inactive) | 41.9% (inactive) | 64% (inactive) | 99.6% (inactive) | 
14 | COc1cc(C2C=C(C)N=C3SC(C)=NN32)cc(OC)c1OC (centres undefined) | 94.8% (inactive) | 107% (inactive) | 116% (inactive) | 95.9% (inactive) | 90.9% (inactive) | 89.8% (inactive) | 103% (inactive) | 105% (inactive) | 96.3% (inactive) | 108% (inactive) | 107% (inactive) |  | 111% (inactive) | 105% (inactive) | 111% (inactive) | 114% (inactive) | 102% (inactive) | 114% (inactive) | 106% (inactive)
15 | COc1ccc(-c2nc(-c3ccccc3)c(-c3ccccc3)n2C2CC2)cc1OC1CCCCC1 | 72.6% (inactive) | 94% (inactive) | 80.4% (inactive) | 85% (inactive) | 90.2% (inactive) | 64.2% (inactive) | 53.3% (inactive) | 74% (inactive) | 79.9% (inactive) | 73.2% (inactive) | 31.4% (inactive) | 76.5% (inactive) | 61.2% (inactive) | 56.3% (inactive) | 54.8% (inactive) | 81% (inactive) | 76.7% (inactive) | 73.7% (inactive) | 85.1% (inactive)
16 | Cc1ccc2c(c1)C(=O)C(c1c(-c3[nH]c(=O)c4ccc(C)cc4c3O)c(O)c3ccccc3c1O)=NC2=O | 15.5% (inactive) | -1.84% (active) | 38.8% (inactive) | 8.69% (active) | 38.7% (inactive) | 7.58% (active) | 21.8% (inactive) | 12.7% (inactive) | 69.9% (inactive) | -58.7% (active) | 10.7% (inactive) | -39.1% (active) | -6.31% (active) | 9.4% (active) | 49.9% (inactive) | 61.1% (inactive) | 35.7% (inactive) | -10.8% (active) | 63.1% (inactive)
17 | C=C1C(=O)O[C@H]2[C@H]1CC/C(COC(=O)NCc1cc(OC)cc(OC)c1)=C\CC[C@@]1(C)O[C@@H]21 | 20.8% (inactive) | 13.2% (inactive) | 73.4% (inactive) | 44.9% (inactive) | -21.6% (active) | -52.7% (active) | 51.2% (inactive) | -37.7% (active) | -64.9% (active) | -6.21% (active) | 3.43% (active) | -44.1% (active) | -5.09% (active) | 21.4% (inactive) | 81.4% (inactive) | 5.25% (active) | -31% (active) | -41.9% (active) | 
18 | Cc1cc(C)c(S(=O)(=O)N2CCN(c3cc4c(cc3F)c(=O)c(C(=O)O)cn4C3CC3)CC2)c(C)c1 | 57.4% (inactive) | 71.8% (inactive) | 74.7% (inactive) | 57.3% (inactive) | 46.9% (inactive) | 67.3% (inactive) | 20.3% (inactive) | 75.6% (inactive) | 57.6% (inactive) | 71.4% (inactive) | 63.5% (inactive) | 59.7% (inactive) | 84.6% (inactive) | 56.7% (inactive) | 33.3% (inactive) | 46.5% (inactive) | 63.5% (inactive) | 51.3% (inactive) | 86.9% (inactive)
19 | NC(=O)c1cccc(N2Cc3ccccc3OC3=C2C(=O)c2c(O)ccc(O)c2C3=O)c1 | 6.02% (active) | 0.769% (active) | 25.5% (inactive) | -42% (active) | -91.8% (active) | -73.4% (active) | 24.7% (inactive) | -80.5% (active) | -82.8% (active) | -96.4% (active) | -19.8% (active) | -82% (active) | -81.9% (active) | -11.4% (active) | 45.4% (inactive) | -49.3% (active) | -81% (active) | -73.1% (active) | 
20 | Cc1ccc(OCCn2c(C)nn(-c3ccc(Cl)cc3)c2=O)cc1 | 94.7% (inactive) | 108% (inactive) | 108% (inactive) | 103% (inactive) | 84.1% (inactive) | 106% (inactive) | 100% (inactive) | 100% (inactive) | 115% (inactive) | 135% (inactive) | 107% (inactive) | 99.8% (inactive) | 103% (inactive) | 117% (inactive) | 98.9% (inactive) | 110% (inactive) | 102% (inactive) | 125% (inactive) | 104% (inactive)
